# Reference: the supplement of paper PMC3334620
# Over roughly 33,000 sequences, “E-score (-0.5 to 0.5)” has its median near -0.013; the highest 2% begin near 0.3. Shown is part of a subset that was picked to be rich in the highest values.
# Target: T1, Msn1 (UniProt P22148)
# T1 sequence: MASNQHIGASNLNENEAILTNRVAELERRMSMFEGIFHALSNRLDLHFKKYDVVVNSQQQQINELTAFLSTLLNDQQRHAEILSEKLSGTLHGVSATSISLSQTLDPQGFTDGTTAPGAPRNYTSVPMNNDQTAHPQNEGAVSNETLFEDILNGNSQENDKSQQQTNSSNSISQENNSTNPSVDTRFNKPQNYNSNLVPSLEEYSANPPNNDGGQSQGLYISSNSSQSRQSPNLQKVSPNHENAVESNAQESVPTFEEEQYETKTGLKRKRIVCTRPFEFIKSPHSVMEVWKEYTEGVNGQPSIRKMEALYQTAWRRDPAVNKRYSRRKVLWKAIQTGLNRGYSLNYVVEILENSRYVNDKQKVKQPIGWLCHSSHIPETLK
# Assay: PBM E-score (8-mer binding enrichment) (E-score (-0.5 to 0.5)); higher = stronger / more preferred TF binding
# Conditions: protein concentration: 200 nM; construct: GST-full length
# Description: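 Universal 'all 10-mer' protein binding microarrays (Agilent AMADID 015681) probed with GST-tagged S. cerevisiae TFs (full-length or DBD) made by in vitro transcription/translation (PURExpress), about 100-200 nM. Bound TF was detected with fluorescent anti-GST. Each ungapped 8-mer (which stands for itself and its reverse complement) is scored by the PBM enrichment score (E-score), a modified Wilcoxon-Mann-Whitney statistic from -0.5 to +0.5, computed with the Universal PBM Analysis Suite. Scale: above 0.35 generally sequence-specific binding.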
row,Sequence,PBM E-score
1,AAGTCCGG,0.22
2,ACAAATGT,0.446
3,CCATGAAG,0.0685
4,AGGGTAAG,0.00826
5,CCGACATC,0.0379
6,AATTCCTC,-0.0412
7,TATTGGCA,0.0554
8,CGATGACA,0.314
9,CGTCCCGC,0.0266
10,AATGGAGC,-0.132
11,AGCACATC,-0.0251
12,CTTTGTAC,0.322
13,AAGCCAGA,0.00654
14,CCAATGTA,0.0173
15,GACAATCA,0.217
16,AGCTCACC,-0.141
17,CAACTTTC,-0.0177
18,CTACATTA,0.00564
19,TGAGAGAA,0.00621
20,CCGCTTCC,-0.183
21,ACTATACC,0.0929
22,AGTCCTGC,0.0243
23,GTCGTCTA,-0.00305
24,GAAATTCA,0.103
25,GGAGGAGA,-0.179
26,CATACTCA,0.0936

row,Sequence,PBM E-score
1,CCGTTGCA,0.0113
2,ACCCACGG,-0.17
3,CGCGACAA,0.304
4,ATTTCGCA,0.201
5,AACCATGT,0.0974
6,ACAAATTC,0.306
7,GATCTGTA,-0.0087
8,CCTGCCAA,-0.125
9,ATGTCAGA,0.265
10,GCCACACA,-0.0564
11,AAGTGTCC,0.366
12,AGACCCTG,-0.165
13,ACTAAAAA,0.309
14,AACTTGTA,0.107
15,ACAAAATA,0.188
16,CTAGACAA,0.305
17,CCAAAATC,0.0937
18,ATGCAGGC,-0.112
19,AAATCTGT,0.138
20,ACCAGGAA,-0.0403
21,CGGACAAC,0.369
22,AGCTACGA,-0.11
23,CATATTCC,0.0363
24,CGAGACAG,-0.00132
25,ACACAAAC,0.0132
26,ATTAGGAA,-0.00879

row,Sequence,PBM E-score
1,ACCGAATG,-0.0786
2,CCGGTACG,-0.262
3,CACATGTC,0.431
4,AGGATGTA,-0.0489
5,CATTGTCC,0.456
6,CTGATGTC,0.282
7,AGTTTGTG,-0.0605
8,ATTGTTTG,0.202
9,CATTCTAG,-0.0107
10,CGGTGTCA,0.0418
11,ATGTCCTC,0.481
12,ACATTTCA,0.363
13,CGTGTCGA,0.0442
14,ATATTTTC,0.226
15,ACAAAATC,0.352
16,GCTGCGTA,-0.124
17,GCTGCGCC,-0.192
18,GGACACAC,0.382
19,AAGGGACT,0.0205
20,CGTATCAA,0.0969
21,AACATATA,0.0881
22,GGATGTTA,-0.0664
23,ACAATACG,0.0932
24,CGAATGAC,0.258
25,AGGCATGA,-0.183
26,ATTGTCAC,0.297

row,Sequence,PBM E-score
1,CCCAGACA,0.199
2,GCAGGACA,0.47
3,ATCCGGAA,0.215
4,ATGTCTGG,0.323
5,ACGGGACA,0.384
6,AGGAAACT,0.025
7,ACAAAAAC,0.319
8,CCACCAAC,-0.0306
9,AGAGTATG,-0.143
10,GAGAACTC,-0.162
11,CAAGTCCG,0.0478
12,CGATTGTC,0.348
13,AAATGACA,0.278
14,CTCGAACC,-0.0331
15,CACCAACG,0.185
16,AACATGTA,0.186
17,ACAAAGGC,0.098
18,CAAGTGAA,0.223
19,ACATTCTG,0.162
20,CTTCGGGA,0.15
21,CCAACGGC,-0.132
22,ACGGACCT,0.0608
23,AGTAAGCG,-0.082
24,TACATAAA,0.15
25,CATTGTAC,0.0768
26,AAACATGT,0.17

row,Sequence,PBM E-score
1,CACAAGAC,-0.118
2,GTCAGAGA,0.0303
3,TCTAGACA,0.332
4,CTGTACCC,-0.0861
5,GGTCCGAA,0.128
6,CATGTCGG,0.224
7,AAGGGCGG,-0.21
8,TCCACGGA,0.299
9,ATAGCACA,-0.0389
10,CAATTCAG,0.0996
11,CGCATACG,-0.0304
12,ACAGGGAC,0.324
13,CAGATGTA,-0.0817
14,ATTCGGAG,0.0972
15,ACTTATAC,0.0919
16,CCTTTGAA,-0.154
17,ACTACGCA,-0.18
18,ATGTCTTC,0.293
19,AGATTAAT,0.0857
20,AGGGACCA,-0.188
21,AAACAGGG,0.09
22,ACAAACGG,0.298
23,ATCCCGGG,0.0417
24,CCTGGACC,0.0101
25,ACTGCGGG,-0.124
26,CACTTCCA,-0.0388

row,Sequence,PBM E-score
1,TGTCTGAA,0.364
2,CAAGGACC,0.0568
3,AGCCTACA,-0.135
4,AAATTAAC,0.0769
5,CCAGGACC,-0.105
6,AACAATAC,0.158
7,GGACATAC,0.48
8,AGAATGTA,0.167
9,CCATTAAC,0.139
10,ACATTTTG,0.34
11,CAATGTAC,0.195
12,CGCTATGC,-0.215
13,AACGAGCT,-0.0712
14,AGATGTCA,0.309
15,CATTTGTC,0.485
16,AAAGGCCG,-0.00669
17,AGAGGACT,-0.21
18,GAGTCTCA,0.00041
19,CCACAATA,-0.105
20,CTTTGTCA,0.311
21,AGCAAAGC,-0.143
22,CGGACAAA,0.484
23,ATTTGCCG,0.136
24,GCTCAACA,-0.0111
25,CCCCAATA,-0.122
26,ACCCGGTA,0.0382

row,Sequence,PBM E-score
1,GAAGACAA,0.36
2,AACATTTA,0.252
3,CGATAACC,0.0193
4,CACATTCA,-0.0795
5,CTCAGGAC,0.243
6,AAGCGCTT,0.312
7,GTGGACTA,0.144
8,AAAGCACG,0.0204
9,GGACATGA,0.467
10,TGTCCTAA,0.487
11,ATTGAGAG,-0.0651
12,CCCATGTC,0.316
13,ATGTCGAG,0.162
14,CACTAATA,0.0713
15,CGTCCCAA,0.218
16,TCCATCCA,-0.00245
17,AGACATAG,0.32
18,ACCACAGA,0.0742
19,ACAAAACC,0.239
20,AAGACAAA,0.45
21,TCCTGAGA,0.0942
